Measured values reported in PubChem BioAssay AID1942 (Johns Hopkins Ion Channel Center, 2009).
Screen size: about 2,400 compounds; about 580 (24%) were called active. A selection follows. A number with no mark means an inactive call.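 The calls were made as follows: active = activity change at or above the mean plus 3 SD of buffer wells without dofetilide, per plate; inactive = the rest.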

The molecules below were run against Potassium voltage-gated channel subfamily KQT member 2 (Rattus norvegicus) (UniProt O88943) (assay: rat KCNQ2 channel activation by compounds alone, confirmation, counter-screen for hERG block protector project, cell-based, CHO, FluxOR thallium flux (AID 1942;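 also: normalized value minus buffer-control mean plus three SD of buffer wells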)). Settings: CHO-KCNQ2 cells, FluxOR thallium flux fluorescence; at 10 µM; hits give high values.
Chain of Potassium voltage-gated channel subfamily KQT member 2 (Rattus norvegicus) (O88943 whole entry, looked up): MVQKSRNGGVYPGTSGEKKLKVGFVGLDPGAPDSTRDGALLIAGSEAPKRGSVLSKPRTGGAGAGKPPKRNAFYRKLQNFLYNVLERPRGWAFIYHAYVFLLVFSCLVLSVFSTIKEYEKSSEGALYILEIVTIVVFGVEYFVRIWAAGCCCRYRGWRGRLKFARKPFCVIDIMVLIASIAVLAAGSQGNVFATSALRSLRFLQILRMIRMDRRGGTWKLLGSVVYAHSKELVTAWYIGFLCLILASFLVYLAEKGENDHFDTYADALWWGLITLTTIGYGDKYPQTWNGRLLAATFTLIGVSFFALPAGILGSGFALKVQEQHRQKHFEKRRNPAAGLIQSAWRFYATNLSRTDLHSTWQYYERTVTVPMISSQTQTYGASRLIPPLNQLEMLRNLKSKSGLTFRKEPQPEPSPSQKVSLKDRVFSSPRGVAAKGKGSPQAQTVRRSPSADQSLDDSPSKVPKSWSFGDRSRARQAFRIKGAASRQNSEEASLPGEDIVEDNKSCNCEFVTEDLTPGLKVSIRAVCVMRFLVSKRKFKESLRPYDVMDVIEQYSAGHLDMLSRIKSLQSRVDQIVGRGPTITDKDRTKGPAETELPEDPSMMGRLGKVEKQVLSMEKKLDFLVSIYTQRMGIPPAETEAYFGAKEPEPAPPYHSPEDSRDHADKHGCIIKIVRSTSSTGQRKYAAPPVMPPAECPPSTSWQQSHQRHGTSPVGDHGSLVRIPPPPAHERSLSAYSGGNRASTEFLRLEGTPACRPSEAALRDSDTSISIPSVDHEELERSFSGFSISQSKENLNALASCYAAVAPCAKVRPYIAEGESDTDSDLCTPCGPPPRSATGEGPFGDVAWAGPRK

Structure (SMILES) | activity change, less the hit threshold
O=C(Nc1nc(=S)ss1)c1ccc(Cl)cc1Cl | 100% (active)
Cn1nc(C(F)(F)F)c(-c2ccc(Br)cc2)c1NC(=O)c1cccnc1 | -21.4%
O=c1c2cccnc2[nH]c(=S)n1CCC1=CCCCC1 | 48.1% (active)
C/C(=N\NC(=S)Nc1cccc(C)c1)c1ccco1 | -13.9%
COc1ccc(-n2c(=S)[nH]c3ccccc3c2=S)cc1 | -7.3%
O=C(CCC1CCCC1)NNC(=O)c1cccc(Cl)c1 | 11.7% (active)
Cc1cc(F)c(F)c(C(=O)N2CCOCC2)c1 | -20.6%
CCOC(=O)CC(=O)CSc1nc2c(C)c(C)ccc2cc1C | -15.8%
COc1ccccc1NC(=O)C1CCCN1C(=O)NCc1ccccc1 (centres undefined) | -24.2%
CN(C)c1ccc(N=Nc2ccc(C(=O)O)cc2)cc1 | -18.5%
Nc1ccc2c(c1)C(=O)C(=O)c1ccccc1-2 | -3.9%
CCCCOC(=O)Cn1c2ccc(OC)cc2c2nc3ccccc3nc21 | -3.3%
CCOC(=O)c1c(O)c2ccccc2n(C)c1=O | -10.3%
Cc1cc(C(=O)NCc2ccc(S(N)(=O)=O)cc2)ccc1[N+](=O)[O-] | -13.6%
O=c1cc(-c2c(F)c(F)c(F)c(F)c2F)oc2ccccc12 | 12.2% (active)
CCCn1nnnc1NC(=O)c1cc(Cl)ccc1Cl | -33.4%
O=C(NCc1ccco1)c1ccc(OCC2CCCO2)cc1 (centres undefined) | -26.4%
COC(=O)c1ccccc1NC(=O)C1CCCN(S(C)(=O)=O)C1 (centres undefined) | -18.8%
COc1cc2c(cc1OC)C(C)N(C(=S)NC(=O)c1ccccc1)CC2 (centres undefined) | -10.9%
CN1C(=O)c2ccc(C(=O)NCc3ccccc3)cc2C1=O | -20.8%
CCOc1cccc(/C=N/NC(=O)c2ccc3c(c2)OCCO3)c1O | -18.5%
CC(C)Oc1ccccc1C1(c2ccccc2)NC(=O)NC1=O (centres undefined) | -22.4%
O=c1c2cc(Br)ccc2nc(-c2ccc([N+](=O)[O-])cc2)n1O | 43.1% (active)
CCc1nnc(NC(=O)CSc2nc(-c3ccccc3)cc(-c3ccc(OC)cc3)c2C#N)s1 | -24.2%
COc1ccc(NC(=O)c2cc(S(=O)(=O)N3CCOCC3)ccc2N2CCOCC2)cc1 | -16.6%

Structure (SMILES) | activity change, less the hit threshold
O=C(O)c1cc(NN=C2c3ccccc3-c3ccccc32)ccc1Cl | 32.4% (active)
COc1cccc(NC(=O)c2cncs2)c1 | -22.6%
O=C(Nc1ccc(Cl)cc1)Nn1cnnc1 | -22.2%
Cc1csc(NC(=O)c2cc3c(s2)CCCC3)n1 | 17.9% (active)
COc1cccc(/C=C2/C(=O)NN(c3ccc(C)c(C)c3)C2=O)c1 | -18%
CC(C)(C)c1csc(NC(=O)C2=COCCO2)n1 | -13%
COc1ccc(-c2nc(=S)c3ccc4ccccc4c3[nH]2)cc1 | 51.5% (active)
N#Cc1cc(-c2ccccc2)nnc1Oc1ccccc1 | -14.7%
O=C(NC(=S)Nc1nc(-c2ccccc2)cs1)c1cncc(Br)c1 | -12.3%
CCOC(=O)c1sc(NC(=S)NC(=O)c2ccccc2)nc1C | -3.4%
Cc1ccc(C(=O)Nc2nc3ccccc3c(=O)s2)cc1 | -1.3%
CCSc1nnc(NC(=O)Cn2cnc3c2c(=O)n(C)c(=O)n3C)s1 | -15.7%
COc1cc(/C=N/NC(=O)NC2CCCCC2)ccc1O | -11.5%
CC(=O)N1CCc2cc(S(=O)(=O)N3c4ccccc4CC3C)ccc21 (centres undefined) | -13.9%
Cc1ccc(CNC(=O)c2ccc(CNc3c(N4CCCC4)c(=O)c3=O)cc2)cc1 | -23.6%
COc1ccc(/C(C)=N/Nc2ccc(C(=O)O)cc2)c(OC)c1 | -18.1%
CCOC(=O)c1nnn(CC(=O)Nc2ccccc2OC)c1C(=O)OCC | -15.8%
Cc1cc(-c2nnc(SCC(=O)Nc3ccc(C(F)(F)F)cc3)n2C)no1 | -23.1%
CCOC(=O)c1c(C=O)c(C)n(Cc2ccccc2)c1C | -14.5%
Cc1nc2scc(C)n2c(=O)c1S(=O)(=O)Nc1ccc(N2CCOCC2)cc1 | -19.6%
CCC(C)c1ccccc1NC(=S)NC(=O)c1ccco1 (centres undefined) | 60.2% (active)
O=C1C2CC=CCC2C(=O)N1c1ccc(Cc2ccncc2)cc1 (centres undefined) | -5.4%
Cc1cc(C)c(-c2c(O)c3c(n(C)c2=O)CC(C)(C)CC3=O)c(C)c1 | -18.3%
CCCCNC(=S)N/N=C/C1=CCC2CC1C2(C)C (centres undefined) | -17.2%
O=C(Nc1ccc(N2CCOCC2)cc1)c1ccc(S(=O)(=O)N2CCCCC2)cc1 | -20.8%

Structure (SMILES) | activity change, less the hit threshold
CCOC(=O)N1CCN(C(=O)COC(=O)c2cc(Cl)c(O)c(Cl)c2)CC1 | -13.4%
O=Cc1cc(-c2ccccc2)[nH]c1-c1ccccc1 | -15.3%
COc1ccc(CN(C)C(=O)c2cccc(NS(=O)(=O)c3ccccc3)c2)cc1F | -13.5%
Cc1ccc(-n2c(=S)[nH]c3sc4c(c3c2=O)CCC4)cc1 | 0.2% (active)
CC(C)CC(=O)Nc1nc(=S)ss1 | -15.9%
CS(=O)(=O)N(CCc1ccccc1)CC(=O)N1CCN(c2ccc(F)cc2)CC1 | -26.1%
O=[N+]([O-])c1ccc(CSc2nnc(SCc3ccc(Cl)cc3)s2)cc1 | -10.9%
Cc1ccc(/C=C2/C(=N)N3N=C(CC(=O)N4CCCC4)SC3=NC2=O)cc1 | -19.5%
Cc1n[nH]c(C)c1CCNC(=O)C1CCC(=O)N(Cc2ccccc2F)C1 (centres undefined) | -14%
CC(C)(C)NC(=O)C(=O)NNC(=O)COc1ccc(Br)cc1 | 41.1% (active)
O=C(CC1CCCC1)Nc1ccc2c(c1)CCC2 | 54.5% (active)
CCC1(C)CC2(CCCN(CCC(=O)c3ccccc3)C2)CCO1 (centres undefined) | -25%
Cc1ccc(NC(=O)CN2C(=O)S/C(=C\c3ccc(-c4cccc(C(=O)O)c4C)o3)C2=O)cc1 | -27%
Cc1ccc(/C=N/NC(=O)c2cc3ccccc3cc2O)o1 | 77.9% (active)
O=C(COc1ccccc1)NC(=S)Nc1ccc2c(c1)Cc1ccccc1-2 | -19.3%
Oc1c(Br)cc(Br)cc1C=Nc1ccc2c(c1)OCCO2 | -1.5%
CC1CCc2c(sc(NS(=O)(=O)c3ccccc3)c2C(=O)OC(C)C)C1 (centres undefined) | 8.2% (active)
CC(C)[C@H](NC(=O)OC(C)(C)C)C(=O)NCC1CCC(C(=O)N[C@@H](Cc2ccccc2)C(=O)O)CC1 (some centres undefined) | -10.4%
Cc1ccc(/C=C/C(=O)C2C(=O)c3ccccc3C2=O)cc1 | 48.1% (active)
COc1ccc2c(c1)O[C@@H](c1cccc(C(F)(F)F)c1)[C@H](OC(=O)NCCc1ccc(OC)c(OC)c1)C2=O | -11%
O=C(c1cc2c(s1)-c1ccccc1OC2)N1CCCC1 | -12.6%
Cc1ccc(OCCC(=O)OC(C)C(=O)NC2CC2)cc1 (centres undefined) | -9%
Cc1ccc(OC(=O)c2sc3ncn(C)c(=O)c3c2C)cc1 | -29.2%
Fc1cccc2sc(Nc3nnc(-c4ccccc4)o3)nc12 | 79.5% (active)
CCOC(=O)c1nc(C)n(-c2ccc(Cl)cc2)n1 | -12.5%

Structure (SMILES) | activity change, less the hit threshold
CCOc1ccc(N=Nc2ccc(O)c3ncccc23)cc1 | -5.6%
CCOc1ccccc1C(=O)NC1CC2CCCC(C1)N2Cc1nnnn1Cc1ccco1 (centres undefined) | -26.4%
O=C(CCSc1ccc(Br)cc1)c1ccc(O)cc1 | -15%
Cc1ccccc1OC(=O)n1c(=S)oc2cc(Cl)ccc21 | 9.7% (active)
CCCNC(=O)CN1C(=O)NC(Cc2c[nH]c3ccccc23)C1=O (centres undefined) | -17.5%
CCCN1CCC(NC(=O)CC2C(=O)NCCN2Cc2cccc(OC)c2)CC1 (centres undefined) | -17.9%
S=c1nc(C2CCCCC2)n(-c2ccccc2)[nH]1 | 41.2% (active)
Cc1ccc(NC(=O)c2cc(NC(=O)/C=C\C(=O)O)ccc2N2CCCCC2)cc1 | 3.1% (active)
COc1nccnc1NS(=O)(=O)c1ccc(NC(=S)NC(=O)c2ccccc2F)cc1 | -13.5%
CCn1c(SCC(N)=O)nc2sc3c(c2c1=O)CCCC3 | 31.2% (active)
CCc1ccc(NC(=O)C(=O)NNC(=O)c2cccc(OC)c2)cc1 | 62.3% (active)
O=c1cc(O)c2sc(Nc3ccc(F)c(Cl)c3)nc2[nH]1 | -20.3%
CC(NC(=O)CCCn1cc([N+](=O)[O-])cn1)c1ccccc1 (centres undefined) | -27%
c1ccc(-c2n[nH]c(-c3ccccn3)n2)cc1 | 5.9% (active)
COc1ccc(/C=C/c2cc(=O)c3cc(Cl)ccc3o2)cc1 | -18.8%
CC(C)(C)c1ccccc1NC(=S)NC1CCCC1 | -7.6%
Oc1c(N=NC(=S)Nc2ccccc2F)c2ccccc2n1Cc1cccc(Cl)c1 | -13%
CC1(C)Cc2c(ccc3ccccc23)C2=C(C(=O)N3CCCC3)C(=O)C(=O)N21 | -11.1%
Nc1nc2c(s1)CCCCCCCCCC2 | -3%
O=C(NC(=S)N1CCCc2ccccc21)c1ccc(Br)cc1 | 18.2% (active)
CCN(CC)C(=S)NC(=O)c1ccc(F)cc1 | -10.2%
O=C(O)CC1S/C(=N/N=C/c2ccc(-c3ccccc3[N+](=O)[O-])o2)NC1=O (centres undefined) | -23.4%
COc1cccc(C(=O)NC(=S)Nn2cnnc2)c1OC | -19.6%
Cc1ccc2nc(NC(=S)NC(=O)c3ccco3)sc2c1 | -6.5%
